Test results: ChEMBL document CHEMBL1201862, “PubChem BioAssay data set” (2004)
Where “and” joins values, the source holds several entries; their conditions need not be identical. Identical values can stand only once. The campaign covered roughly 1,500 compounds. About 140 (9.3%) were called active. How the calls were made is not given here. Shown is part of a subset that was picked to be rich in actives.

test: false positives in methylated H4 peptide AlphaScreen detection – biochemical, cherry-picked samples, artefact control for NSD2 inhibitor project, dose response (AID 1053174);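 further: actives lower the AlphaScreen signal from the preloaded product and count as artifacts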

AbsAC35, active:
CCCn1nc([N+](=O)[O-])c(C(C#N)c2nc3ccccc3s2)c(Cl)c1=O (stereo not given) 13.4 µM
Cc1cc2c(=Cc3ccc(N(C)C)cc3)c3ccccc3n2[n+]1C 14.4 µM
O=C(O)CCCNc1cc(N2CCN(C(=O)c3ccco3)CC2)c2noc3c2c1C(=O)c1ccccc1-3 11.2 µM
CCS(=O)(=O)C1=NN2C(=N)/C(=C\c3ccc(SCc4ccco4)o3)C(=O)N=C2S1 18.7 µM
N=C1/C(=C/c2ccc(O)c(O)c2)C(=O)N=C2SC(CC(=O)N3CCCC3)=NN12 10.6 µM
N#C/C(=C/c1ccc(O)c(O)c1)C(=O)NCc1ccc(Cl)cc1 14.6 µM
CC1CCCC(C)N1/N=C/c1ccc(O)c(O)c1 (stereo not given) 10.9 µM
CN(C=[N+](C)C)c1cccc2c1C(=O)c1ccccc1C2=O 15.2 µM
Cc1ccc2[nH]c(/C(C#N)=C/c3ccc(O)c(O)c3)nc2c1 22.9 µM
O=C(O)c1ccccc1N=N/C(=N/Nc1cc(S(=O)(=O)O)ccc1O)c1ccccc1 13.7 µM
Cc1cc(C=O)c(C)n1-c1ccc(N2CCCCC2)c([N+](=O)[O-])c1 17.3 µM
Cc1cccc(C)c1N=Nc1c(C)cc(O)cc1C 20.6 µM
CCN1/C(=C/c2ccc3cc(C)ccc3[n+]2CC)Sc2cc(C)c(C)cc21 19.3 µM and 11.4 µM
O=C(O)CCNc1ccc(NCCC(=O)O)c2c1C(=O)c1ccccc1C2=O 11.8 µM
COc1cccc2c(SCC(=O)N/N=C/c3ccc(O)c(O)c3)cc(C)nc12 12.7 µM
O=C1N=C(Nc2ccccc2Cl)S/C1=C\c1cccc([N+](=O)[O-])c1O 17.4 µM
O=C(/C=C/c1ccc(O)c(O)c1)c1ccccc1O 20.7 µM
O=C1/C(=C\c2cccc(O)c2O)SC(=S)N1Cc1ccccc1 14.9 µM
Cc1ccc(S(=O)(=O)/N=C2\C=C(Nc3cccc(C(=O)O)c3)C(=O)c3ccccc32)c(C)c1 11.5 µM
CCN(CC)c1ccc(/C=C/c2ccc3ccc(OC)cc3[n+]2CC)cc1 11.4 µM
COc1ccc(S(=O)(=O)N2CCN(CC(=O)c3ccc(O)c(O)c3)CC2)cc1 12.5 µM
COCC/N=c1\scc(-c2ccco2)n1/N=C/c1ccc(O)c(O)c1O 11.7 µM
Nc1ccc(Nc2ccccc2)c(S(=O)(=O)O)c1 31.6 µM
Cc1ccc(C)c(S(=O)(=O)/N=C2\C=C(NS(=O)(=O)c3ccccc3)C(=O)c3ccccc32)c1 11.3 µM
Cc1ccccc1NC1=C/C(=N\S(=O)(=O)c2ccc(C(=O)O)cc2)c2ccccc2C1=O 11.8 µM
CC(=O)c1ccc2c(c1)C1C=CCC1C(C(=O)O)N2 (stereo not given) 13.9 µM
CC(C)c1ccc(S(=O)(=O)/N=C2\C=C(NS(=O)(=O)c3ccccc3)C(=O)c3ccccc32)cc1 11.3 µM
CCN(CC)c1ccc2c(-c3ccc(S(=O)(=O)O)cc3S(=O)(=O)[O-])c3ccc(=[N+](CC)CC)cc-3oc2c1 14.9 µM
CN(C)c1ccc(CNCCC(Cc2ccccc2)c2ccco2)cc1 (stereo not given) 16.6 µM
COc1cc(OC)c(OC)cc1CCC(C)NCCC(c1ccccc1)c1ccccc1 (stereo not given) 11.1 µM
O=C1NC(=O)/C(=C\c2ccc(O)cc2O)S1 18.9 µM
N#C/C(=C/c1ccc(O)c(O)c1)c1nc2ccccc2[nH]1 15 µM
O=C(Oc1ccccc1)c1cc(O)c(O)c(O)c1 17.2 µM
O=C(COC(=O)c1ccccc1)Nc1ncc([N+](=O)[O-])s1 21.8 µM
O=C(CN1CCN(S(=O)(=O)c2ccc(Cl)cc2)CC1)c1ccc(O)c(O)c1 14.7 µM
CCc1ccc(S(=O)(=O)/N=C2\C=C(NS(=O)(=O)c3ccccc3)C(=O)c3ccccc32)cc1 15.7 µM
O=C(Cc1nnc(NC(=O)c2ccccc2)s1)N/N=C\c1ccc(O)c(O)c1 10.6 µM
CN(C)C=O.O=C(O)c1ccccc1NS(=O)(=O)c1ccc(N/N=C/c2ccc(O)c(O)c2)c([N+](=O)[O-])c1 10.8 µM
CC1COCC(C)N1C1=C(Cl)C(=O)c2ccccc2C1=O (stereo not given) 12.2 µM
CSc1ccc(/C=N/Nc2cccc(C(=O)O)c2)cc1 12 µM
Cc1[nH]c(O)nc1C(=O)CCCCC(=O)OCC(=O)Nc1ccccn1 11.4 µM
CCn1nc([N+](=O)[O-])c(C(C#N)c2nc3cc(C(F)(F)F)ccc3s2)c(Cl)c1=O (stereo not given) 22.2 µM
CCN(c1ccccc1)S(=O)(=O)c1cc(C(=O)O)ccc1C 17.7 µM
COc1ccccc1-c1nnc2n1N=C(c1ccc(O)c(O)c1)CS2 18.5 µM
O=[N+]([O-])c1ccccc1/C=C\C=N\N1CCN(c2ccccc2)CC1 17.5 µM
CC1=NN(c2ccccc2)C(=O)C1/C=C1\NC(=S)NC1=O (stereo not given) 28.8 µM
Cc1ccc(NC(=O)CCCCCC2NC(=O)NC2C)cc1 (stereo not given) 13.9 µM
NCCc1c(-c2ccccc2)n(-c2ccccc2)c2ccccc12 18.5 µM
O=S(=O)(O)c1cc(Cl)cc(N=Nc2ccc(O)cc2O)c1O 14.5 µM
O=[N+]([O-])c1ccc(N2CCCC2)cc1N1CCCC1 18.9 µM
O=S(=O)(O)c1cc(O)c(N=Nc2ccc(O)cc2O)c2ccccc12 12.8 µM
Cc1ccc(-n2[nH]c(C)c(/C=N/Nc3ccc([N+](=O)[O-])cc3[N+](=O)[O-])c2=O)cc1C 13.4 µM
CC1=C/C(=C\c2ccc(Br)o2)C(=O)O1 25.7 µM
CC(C)(C)c1ccc(S(=O)(=O)/N=C2\C=C(NS(=O)(=O)c3ccccc3)C(=O)c3ccccc32)cc1 13 µM
CC(C)c1ccc(S(=O)(=O)N2CCN(CC(=O)c3ccc(O)c(O)c3)CC2)cc1 14.6 µM
